{"source": "PubChem BioAssay (NCI)", "note": "Compounds without any hit were thinned out: in the full panel of roughly 83,000, 20% have a hit.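 Method: cells in 96-well plates; compound added at one concentration; 48 h incubation; percent growth measured; values under 10 scored active.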 A number with no mark means an inactive call. Activity calls are given as the source filed them.", "data": [{"tested_on": "CAKI-1 renal", "test": "NCI-60 one-dose screen, 48 h (100 = growth as untreated, 0 = no growth, -100 = all killed)", "settings": "10 µM unless noted", "protocol": "Growth inhibition of the CAKI-1 human tumor cell line is measured as a screen for anti-cancer activity. Cells are grown in 96 well plates and exposed to the test compound for 48 hours. Compounds are tested at a single concentration, which is 10^-5 M for most compounds. The reported endpoint is percent growth (GI% or GIPRCNT), where numbers from 0 - 100% represent growth inhibition, and numbers from -100% - 0 represent cell death. For example, a value of 40 represents 60% growth inhibition. A value of 0 means no net growth occurred over the course of the experiment. A value of -40 indicates 40% of cells at the beginning of the experiment died by the end of the experiment. A value of -100 means all cells are dead at the end of the experiment.\nNCI-60 Human Tumor Cell Lines Screen was performed using the standard one-dose NCI protocol, which is described in more detail at https://dtp.cancer.gov/discovery_development/nci-60/default.htm.\nCompounds with GIPRCNT values below 10 were considered active. Activity score was based on GIPRCNT using the following formula: […]\nScore is 0 for GIPRCNT values of 100 or above, 50 for GIPRCNT values of 0, and 100 for GIPRCNT values of -100.", "values": [{"smiles": "S=c1[nH]nc(-c2cc3ccc2CCc2ccc(cc2)CC3)n1-c1ccccc1", "growth": "87.2%"}, {"smiles": "CCCN=C1NC(=O)/C(=C/c2nc(-c3ccc(OC)cc3)n3ccccc23)S1", "growth": "123%"}, {"smiles": "C=C(C)[C@@H]1C[C@@H]2Cc3cc(Cl)ccc3N1O2", "growth": "95.9%"}, {"smiles": "O=C(Nc1ccc(NCCN2CCOCC2)nc1)c1ccc([N+](=O)[O-])cc1", "growth": "99%"}, {"smiles": "CO[C@H]1NC(=O)N(S(=O)(=O)c2ccc(Cl)cc2)[C@@H]1OC", "growth": "92.5%"}, {"smiles": "CC(C)OC(=O)N1CCOCC1", "growth": "105%"}, {"smiles": "Clc1cc(Cl)c2nc(-c3ccc(-c4ccc(/C=N/NC5=NCCN5)cc4)s3)cn2c1", "growth": "91.9%"}, {"smiles": "COc1ccc(-c2nc(/C=C3/C(=O)Nc4ccc(F)cc43)c3ccccn23)cc1", "growth": "98.2%"}, {"smiles": "O=C(C1=Cc2cc3ccccc3n2Cc2cnnn21)c1ccccc1", "growth": "58%"}, {"smiles": "Clc1ccc2c(NC3CCC(NC4CCCCC4)CC3)ccnc2c1", "note": "(stereo not given)", "growth": "47.9%"}, {"smiles": "Cc1ccc(S(=O)(=O)NC(=O)n2cc(-c3ccncc3)c(-c3ccc(Cl)c(O)c3)n2)cc1", "growth": "95.5%"}, {"smiles": "O=C1/C(=C/c2ccccc2)Oc2ccc(O)c(I)c21", "growth": "78.6%"}, {"smiles": "CCOC(=O)c1cn2c3c(cc(C)cc3c1=O)C(=O)/C(=C/c1ccccc1)C2", "growth": "73.3%"}, {"smiles": "NNc1cccc(/C=C/c2ccccc2)cc1=O", "growth": "12.7%"}, {"smiles": "C=C1C(=O)O[C@H]2[C@H]1CC/C(COC(=O)NCc1ccccc1OC)=C\\CC[C@@]1(C)O[C@@H]21", "growth": "13.7%"}, {"smiles": "CNC(=S)NNC(=O)C1CC1", "growth": "96%"}, {"smiles": "Cc1ccc(CSC(=N)N)cc1C", "growth": "93.4%"}, {"smiles": "CCOC(=O)C1=C(C)NC(C)=C(C(=O)OCC)C1(C)C", "growth": "107%"}, {"smiles": "CC(C)C1=CC2=C(C=O)C[C@@H]3[C@](C)(CCC[C@@]3(C)C(=O)OCC#CCN3CCCC3)[C@H]2CC1", "growth": "105%"}, {"smiles": "COc1cc(-c2nn(-c3cccc(NC(=O)Nc4cccc(C(F)(F)F)c4)c3)cc2-c2ccncc2)ccc1Cl", "growth": "11.5%"}, {"smiles": "O=C(Nc1ccncc1)C(=O)c1cn(S(=O)(=O)c2ccc(Cl)cc2)c2ccccc12", "growth": "44.9%"}, {"smiles": "NC(=S)N/N=C(/CCN1CCCC1)CC(C1=C(O)C2=CCCCC2OC1=O)c1ccccc1", "note": "(stereo not given)", "growth": "98.6%"}, {"smiles": "COc1cc(-c2nn(-c3cccc(NC(=O)c4ccc(Cl)c(C(F)(F)F)c4)c3)cc2-c2ccncc2)ccc1Cl", "growth": "61.1%"}, {"smiles": "Cc1ccc(-c2cc3nc(C(Cl)Cl)nc(-c4ccccc4C)n3n2)cc1", "growth": "48.1%"}, {"smiles": "O=C(CSc1nc2ccccc2[nH]1)c1ccc(N2CCOCC2)cc1", "growth": "99%"}, {"smiles": "CCCC(=O)Oc1ccc(/C(=C(\\C)c2ccccc2)c2ccc(OCCN(CC)CC)cc2)cc1", "growth": "96.9%"}, {"smiles": "COc1ccc(/C=C2/C(=O)NC(SCC(=O)N3CCN(c4cc5c(cc4F)c(=O)c(C(=O)O)cn5C4CC4)CC3)=NC2N)cc1OC", "note": "(stereo not given)", "growth": "94.5%"}, {"smiles": "COc1ccc(S(=O)(=O)n2ccc(-c3ccc4c(c3)CCC(C)(C)O4)n2)cc1OC", "growth": "58.3%"}, {"smiles": "Cc1[nH]c2ccc(F)cc2c1CCNC(=O)C1CCN(C(=O)c2ccccc2)CC1", "growth": "68.2% [25 µM]"}, {"smiles": "CCOC(=O)c1c(NS(=O)(=O)c2ccc(C)cc2)sc2c1CCC1(C2)OCCO1", "growth": "85.1%"}, {"smiles": "CN(C)CC(C(=O)c1ccccc1)c1ccccc1", "note": "(stereo not given)", "growth": "-2.87% (active)"}, {"smiles": "COc1ccc(S(=O)(=O)NCCCNc2nccc(-c3c(-c4cccc([N+](=O)[O-])c4)nc4sccn34)n2)cc1", "growth": "34.9%"}, {"smiles": "C=C[C@@H]1C[C@H](O)Cc2ccccc2N1", "growth": "100%"}, {"smiles": "O=C(NNC(=O)N1c2ccccc2C=Cc2ccccc21)c1ccccc1", "growth": "97.3%"}, {"smiles": "O=c1[nH]c(-c2ccccc2)nc(CN2CCCCC2)c1O", "growth": "91.5%"}, {"smiles": "COc1ccc(-c2c(N)n[nH]c2-c2cc3c(c(OC)c2OC)OCO3)cc1", "growth": "94.4%"}, {"smiles": "Cc1ccc(S(=O)(=O)c2nc(-c3ccccc3)oc2S(C)(=O)=O)cc1", "growth": "-98.9% (active)"}, {"smiles": "CCN(CC)c1ccc(N=O)cc1", "growth": "-13.4% (active)"}, {"smiles": "Cc1nn(-c2ccc(Cl)cc2)c2ncnc(N/N=C/c3cccc([N+](=O)[O-])c3)c12", "growth": "76.4%"}, {"smiles": "Cc1ccc(-c2cc3nc(C(Cl)Cl)nc(-c4cccnc4)n3n2)cc1", "growth": "2.71% (active)"}]}]}
